Assay outcomes from PubChem BioAssay.
An excerpt weighted towards active compounds, which were near 17% of everything screened.
HepG2 viability: counter-screen for TGF-b inhibitors: cytotoxicity in HepG2 cells | HepG2 CAGA-GFP viability, ATP luminescence, 18 h | Potency, µM (highest dose often 46.1 µM), usual class: cytotoxic | actives 0.76% (n = 410,000) | AID 588856
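HepG2 CAGA-GFP cells (1000/well, DMEM with 1% FBS) received compound, then TGF-beta at 500 pg/mL final, and were incubated 18 hours at 37 degrees C. Viability was read by CellTiter-Glo luminescence. Media-only wells were set as complete cell-killing and DMSO as no toxicity.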
TDP1 cell CPT: DT40-hTDP1 cell growth loss with CPT. Potency, µM (doses to about 46.2 µM), hits mostly inhibitors. chicken DT40 Tdp1-/-;hTDP1 cells + 20 nM CPT, ATP luminescence, 48 h. actives 12% (n = 420,000). AID 686979; further: nearly all actives have a fitted effect of over 55% in size
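Cell growth measured by CellTiter-Glo luminescence after a minimum 48 h, 37 C compound exposure with 20 nM CPT in Tdp1-knockout DT40 cells stably expressing hTDP1, seeded 400/well; qHTS titration format.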
HT1080-NT tox: kills 2HG-producing HT-1080-NT fibrosarcoma cells; actives 1.6% (n = 360,000); AID 686970; HT-1080-NT fibrosarcoma viability, CellTiter-Glo ATP luminescence, 48 h; Potency, µM (top dose mostly 46.1 µM), usual class: cytotoxic;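 further: NT is the 2HG producing partner of a matched IDH1 knockdown line; nearly all actives have a fitted effect of over 55% in size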
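HT-1080-NT; 750 cells/well; 5% FBS RPMI; 48 h compound, 37 degrees C; CellTiter-Glo luminescence; curve fitting and curve-class assignment.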
TDP1 cell noCPT: qHTS for Inhibitors of human tyrosyl-DNA phosphodiesterase 1 (TDP1): qHTS in cells in absence of CPT; DT40 Tdp1-/- hTDP1 cells, no CPT, ATP luminescence, 48 h; Potency, µM (highest dose often 46.2 µM), most hits filed as inhibitors; actives 15% (n = 420,000); further: nearly all actives have a fitted effect of over 55% in size
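Luminescent ATP content (CellTiter-Glo) served as the growth readout. Knockout chicken DT40 cells expressing human TDP1 were exposed to compounds without camptothecin for a minimum 48 hr at 37 °C.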
HT1080 IDH1KD tx: kills HT-1080 cells with IDH1 knockdown | HT-1080 IDH1 knockdown viability, ATP luminescence, 48 h | Potency, µM (highest dose often 46.1 µM), hits mostly cytotoxic | actives 2% (n = 360,000) | AID 686971
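HT-1080-IDH1KD cells (IDH1 knocked down), 750/well in RPMI with 5% FBS, treated with compound 48 h at 37 degrees C. Viability by CellTiter-Glo luminescence, normalised to DMSO and no-cell wells; concentration-response curves classed.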
TGFb SMAD3 inh: blocks TGF-b signaling | HepG2 CAGA-GFP TGF-b/SMAD3 reporter, GFP fluorescence, 18 h; TGF-beta stimulated, 500 pg/mL final | Potency, µM (doses to about 46.1 µM), usual class: inhibitors | actives 1.2% (n = 410,000) | AID 588855; further: nearly all actives have a fitted effect of over 65% in size
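Per well, imaged GFP fluorescence of HEPG2 CAGA-GFP cells gives the signal; cells get compound, then TGF-beta (500 pg/mL final), 18 h at 37 degrees C; %Activity versus -TGF-beta and +DMSO controls.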
A number is an active result; i = inactive; ? = inconclusive; nt = no result given; [ ] = dose if it differs, or a comment. The call rests on the fitted dose curve; in most records, active means well fitted curve in the direction sought with a large enough effect; inconclusive means small, poorly fitted or top-dose-only effect, or another doubt; inactive means no such curve, though single readings can be large; an effect the other way counts as inactive or inconclusive.

SMILES	HepG2 viability	TDP1 cell CPT	HT1080-NT tox	TDP1 cell noCPT	HT1080 IDH1KD tx	TGFb SMAD3 inh
Cc1ccc(Cl)cc1N1CCN(C(=O)c2cc(S(=O)(=O)N3CCCC3)cn2C)CC1	i	16µM	nt	23µM	nt	?
CCOC(=O)C1CCN(C2=C(NS(=O)(=O)c3ccc(Cl)cc3)C(=O)c3ccccc3C2=O)CC1	i	i	i	?	i	?
O=S(=O)(c1ccc(Cl)cc1)N1CCC(c2ccncc2)CC1	i	?	nt	?	nt	i
COc1ccc(/C(C)=N/NC(=S)NCCc2ccccc2)c(O)c1	i	0.65µM	?	0.58µM	?	?
CCc1nnc(NC(=O)c2ccc(S(=O)(=O)N(C)Cc3ccccc3)cc2)o1	i	16.4µM	i	20.6µM	i	i
COc1ccccc1N(CC(=O)Nc1ccc(Cc2ccncc2)cc1)S(=O)(=O)c1ccccc1	i	23µM	i	?	i	i
CC1CC(C)CN(S(=O)(=O)c2ccc(C(=O)N(c3ccccn3)C3CCCCC3)cc2)C1 (stereo unspecified)	i	?	i	16µM	i	i
CCCN(CCC)CCNC(=O)C1CCN(Cc2nc(-c3ccc(Cl)cc3)oc2C)CC1	i	?	i	23µM	i	i
CCOc1ccc(CCN2C(=S)N([C@@H](Cc3ccccc3)CN3CCC[C@@H]3CN3C(=S)NC[C@@H]3Cc3ccc(O)cc3)C[C@@H]2CC(C)C)cc1	i	9.2µM	i	9.2µM	i	?
Cc1ccc(-c2cc3nccc(-c4cc([N+](=O)[O-])ccc4O)n3n2)cc1	i	23µM	nt	23µM	nt	?
Cc1nc2ccc([N+](=O)[O-])cc2nc1C	i	i	i	i	i	i
Cc1ccc2nc(N3CCC(C(=O)O)CC3)nc(-c3ccccc3)c2c1	i	i	i	i	i	i
CC[C@]12c3[nH]c4ccccc4c3CCN1C(=O)C(CC(=O)NCCC1=CCCCC1)C[C@@H]2C(=O)N1CCN(C(=O)c2ccco2)CC1 (stereo partly specified)	i	?	i	?	i	i
CCc1ccccc1NS(=O)(=O)c1ccc2c(c1)CCCN2C(=O)C1CCC1	i	?	nt	21µM	nt	?
CC(C)c1ccc(C(C)NC(=S)NC2CCCCC2)cc1 (stereo unspecified)	i	18µM	i	4.6µM	i	?
Cc1cccc(C)c1OCC(=O)Nc1c(C(=O)c2ccccc2)oc2ccccc12	i	i	nt	i	nt	i
COc1ccccc1NC(=O)CSc1cn(CC(=O)N2CCCC2)c2ccccc12	i	?	nt	?	nt	i
COc1ccc(C(=O)NCCc2ccc(Cl)cc2)cc1S(=O)(=O)N1CCCCC1C (stereo unspecified)	i	?	?	?	?	?
CC(C)c1ccc(C(N)=S)cc1	i	i	i	25.9µM	i	i
C=C[C@]1(C)C=C2C(=O)[C@@]3(O)OC(=O)[C@@]4(CCCC(C)(C)[C@H]34)[C@@]2(O)CC1	5.62µM	0.651µM	2.91µM	1.64µM	2.91µM	?
CC(C)Oc1ccc(/C(O)=C2/C(=O)C(=O)N(CCN3CCNCC3)C2c2ccc(C(C)C)cc2)cc1 (stereo unspecified)	i	i	i	i	i	i
CCCCCCNC(=O)CC(c1ccccc1)c1cc(Br)ccc1O (stereo unspecified)	13µM	?	?	26µM	?	13µM
Cc1cc(C)cc(OCC(=O)Nc2ccc3c(c2)C(=O)c2ccccc2C3=O)c1	i	i	i	i	i	i
Cc1ccc(NC(=O)COC(=O)CN2C(=O)NC3(CCCC3)C2=O)cc1Cl	i	i	i	i	i	i
COc1ccc(CN2CCc3nc(SCC(=O)Nc4cc(C)cc(C)c4)[nH]c(=O)c3C2)cc1	i	i	nt	i	nt	?
SMILES	HepG2 viability	TDP1 cell CPT	HT1080-NT tox	TDP1 cell noCPT	HT1080 IDH1KD tx	TGFb SMAD3 inh
CC1=C(C#N)C(C)(C)C(C#N)=C(C)N1	1.1µM	i	i	?	i	i
Cc1ccc(Cc2c(-c3cccc(Br)c3)nc3c(C)cc(Br)cn23)cc1	nt	i	i	?	i	nt
O=C1/C(=C\c2ccc(O)c(O)c2)N=C2CCCCCN12	i	23µM	i	?	i	i
COc1ccc(CNC(=O)c2cccc(N3CCCS3(=O)=O)c2)cc1	i	i	nt	i	nt	i
COc1cc(-c2nnc(SCC(=O)Oc3ccccc3Cl)o2)cc(OC)c1OC	i	i	nt	i	nt	i
Cc1[nH]c2ccccc2c1/C=N/NC(=S)NC(C)C	i	?	?	?	?	i
CN1CCCC1CCOC(C)(c1ccccc1)c1ccc(Cl)cc1 (stereo unspecified)	11µM	?	16µM	16µM	?	?
Cc1cc(-c2ccco2)c(C#N)c2nc3ccccc3n12	i	15µM	i	18µM	i	i
O=C(CSc1nnc(Nc2ccccc2)s1)NC1CC1	i	i	i	?	i	i
Cc1cccc(/C=C/c2cccs2)n1	i	1.12µM	nt	0.631µM	nt	?
COc1cc(-c2nc3cnccn3c2Nc2ccccc2)ccc1O	i	23µM	i	18µM	i	i
CC(=O)NS(=O)(=O)c1ccc(NC(=O)C(Sc2ccccc2)c2ccccc2)cc1 (stereo unspecified)	i	i	i	i	i	i
CN=C(NC)NCc1ccccc1	nt	i	nt	i	nt	nt
COc1ccc(S(=O)(=O)CCC(=O)NCCc2ccc(Cl)cc2)cc1	13µM	i	i[9.24 µM]	i	i	?
O=S1(=O)CC(N2CCCC2)CN1Cc1ccccc1 (stereo unspecified)	i	i	i	i	i	i
Cc1cccc(C)c1NC(=O)CN(C)C(=O)COc1cccc2c1OC(C)(C)C2	i	i	i	i	i	i
CC[n+]1c(/C=C(\C)OC)sc2ccccc21	i	i	i	i	i	i
COc1ccc(CNC(=O)CCn2c(C)csc2=O)cc1	i	i	i[9.24 µM]	i	i	i
CCOc1cc(C)c(S(=O)(=O)Nc2ccc3cn[nH]c3c2)cc1C	i	18.4µM	i	10µM	i	?
